Measured values from PubChem BioAssay.
Calls of active or inactive are those of the source.

Experiments:
[1] = molecular target: Albumin (Bos taurus) (UniProt P02769); experiment: compounds binding labelled BSA control protein – biochemical, small-molecule microarray, Alexa647 label, 635/667 nm fluorescence, artefact control for SMM control protein annotation, profiling panel (AID 1118); conditions: BSA-A647 binding, fluorescence 635 nm, higher = more signal;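 further: score merges 667 nm emission intensity and signal-to-noise per printed compound spot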
Sequence of Albumin (Bos taurus) (P02769 whole entry, looked up): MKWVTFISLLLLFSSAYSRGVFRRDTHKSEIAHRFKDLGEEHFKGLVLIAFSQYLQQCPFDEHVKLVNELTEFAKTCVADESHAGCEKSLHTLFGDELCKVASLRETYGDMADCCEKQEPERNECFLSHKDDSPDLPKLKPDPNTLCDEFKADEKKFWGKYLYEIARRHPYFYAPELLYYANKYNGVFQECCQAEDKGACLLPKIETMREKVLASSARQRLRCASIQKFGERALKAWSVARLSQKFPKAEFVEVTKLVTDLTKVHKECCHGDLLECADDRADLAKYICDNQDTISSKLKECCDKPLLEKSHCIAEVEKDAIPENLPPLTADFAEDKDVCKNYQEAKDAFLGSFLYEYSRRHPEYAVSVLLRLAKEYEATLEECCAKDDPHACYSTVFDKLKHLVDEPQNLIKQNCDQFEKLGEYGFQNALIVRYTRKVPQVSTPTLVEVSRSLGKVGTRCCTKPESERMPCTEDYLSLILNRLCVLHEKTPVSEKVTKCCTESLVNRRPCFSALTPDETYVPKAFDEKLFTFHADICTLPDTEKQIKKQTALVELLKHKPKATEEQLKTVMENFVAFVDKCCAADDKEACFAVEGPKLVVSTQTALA

[2] = probe aXIP binding to arrayed compounds – biochemical, NeuroSMM set, 635/667 nm fluorescence, primary screen (AID 1119); conditions: small-molecule microarray, higher = more signal, called active from +8 up or from −8 down;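 further: probe is the protein aXip251-270 applied at 1 µg/mL to compound-printed slides; binding of probe to printed compounds measured as 667 nm fluorescence plus signal to noise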
[3] = probe aNOTCH3 binding on compound microarray – biochemical, small-molecule microarray, 635/667 nm fluorescence, primary screen (AID 1120); conditions: higher = more signal;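 further: probe is a biotin-tagged antibody raised against NOTCH3 rather than NOTCH3 protein; score merges spot fluorescence near 667 nm with spot signal to noise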
[4] = probe aNOTCH2 binding on compound microarray – biochemical, small-molecule microarray, 635/667 nm fluorescence, primary screen (AID 1121); conditions: higher = more signal;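 further: score merges feature fluorescence read at 667 nm with its signal to noise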
[5] = molecular target: Carbonic anhydrase 2 (Homo sapiens) (UniProt P00918); experiment: compounds binding carbonic anhydrase 2 – biochemical, small-molecule microarray, Alexa647-labelled CAII, profiling panel (AID 1122); conditions: CAII-A647 binding fluorescence, higher = more signal
[6] = COS7 lysate on small-molecule microarray, probe aHis, 635 nm (AID 1123); conditions: COS7 cell lysate, fluorescence, higher = more signal;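 further: z-score combines 667nm fluorescence intensity with signal-to-noise per printed compound spot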
[7] = probe aLAP1 signal on lysate-treated microarray – cell lysate, small-molecule microarray, COS7 lysate, primary screen (AID 1124); conditions: probe aLAP1, fluorescence, higher = more signal;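 further: lysate comes from COS7 cells expressing LAP1 and is applied at 0.3 µg/mL; score merges spot fluorescence near 667 nm with signal-to-noise over triplicate slides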
[8] = tested on: Sam68 (KHDRBS1); experiment: compounds binding KHDRBS1 protein – biochemical, small-molecule microarray, 635 nm fluorescence, primary screen (AID 1125); conditions: higher = more signal;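 further: score merges 667 nm channel intensity with signal to noise over triplicate slides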
[9] = tested on: Chordin-like protein 2 (CHRDL2); experiment: compounds binding chordin-like 2 – biochemical, small-molecule microarray, 635 nm fluorescence, primary screen (AID 1126); conditions: fluorescence 635 nm, higher = more signal;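 further: printed compound slides probed with Chrdl2 protein at 4 µg/mL for 1 h at 4 C; score merges 667 nm emission intensity with signal to noise over three replicate slides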
[10] = molecular target: Concanavalin-A (Canavalia ensiformis) (UniProt P02866); experiment: compounds binding concanavalin A lectin – biochemical, small-molecule microarray, Alexa647 label, 635 nm, artefact control for SMM control protein annotation, primary screen (AID 1127); conditions: ConA-A647 binding fluorescence, higher = more signal;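 further: z combines 667 nm emission intensity with signal-to-noise across three replicate slides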
Sequence of Concanavalin-A (Canavalia ensiformis) (P02866 whole entry, looked up): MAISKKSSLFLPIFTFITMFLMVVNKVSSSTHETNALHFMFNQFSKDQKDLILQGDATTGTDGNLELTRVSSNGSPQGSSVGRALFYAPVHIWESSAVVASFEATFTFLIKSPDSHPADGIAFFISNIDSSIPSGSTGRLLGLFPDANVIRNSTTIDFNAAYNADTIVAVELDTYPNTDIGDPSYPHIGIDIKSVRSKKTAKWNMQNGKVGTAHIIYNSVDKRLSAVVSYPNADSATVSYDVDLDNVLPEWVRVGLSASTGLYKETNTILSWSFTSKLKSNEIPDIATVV

[11] = compounds binding Alexa647 anti-His antibody – biochemical, small-molecule microarray, 635 nm fluorescence, artefact control for SMM control protein annotation, primary screen (AID 1128); conditions: higher = more signal;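 further: score merges feature fluorescence with signal-to-noise for each printed compound spot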
[12] = tested on: Human papillomavirus type 1a E7 protein (residues 1-88); experiment: HPV1a E7 small-molecule binders, primary screen, biochemical, small-molecule microarray, residues 1-88, 635 nm (AID 1129); conditions: small-molecule microarray binding, fluorescence 635 nm; higher = more signal
[13] = molecular target: Focal adhesion kinase 1 (Homo sapiens) (UniProt Q05397); experiment: PTK2 protein binding on printed compound slides – biochemical, small-molecule microarray, 635/667 nm fluorescence, BSA, DTT, primary screen (AID 1130); conditions: 635 nm fluorescence, higher = more signal;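 further: composite of spot emission at 667 nm and signal to noise over triplicate slides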
Sequence of Focal adhesion kinase 1 (Homo sapiens) (Q05397 whole entry, looked up): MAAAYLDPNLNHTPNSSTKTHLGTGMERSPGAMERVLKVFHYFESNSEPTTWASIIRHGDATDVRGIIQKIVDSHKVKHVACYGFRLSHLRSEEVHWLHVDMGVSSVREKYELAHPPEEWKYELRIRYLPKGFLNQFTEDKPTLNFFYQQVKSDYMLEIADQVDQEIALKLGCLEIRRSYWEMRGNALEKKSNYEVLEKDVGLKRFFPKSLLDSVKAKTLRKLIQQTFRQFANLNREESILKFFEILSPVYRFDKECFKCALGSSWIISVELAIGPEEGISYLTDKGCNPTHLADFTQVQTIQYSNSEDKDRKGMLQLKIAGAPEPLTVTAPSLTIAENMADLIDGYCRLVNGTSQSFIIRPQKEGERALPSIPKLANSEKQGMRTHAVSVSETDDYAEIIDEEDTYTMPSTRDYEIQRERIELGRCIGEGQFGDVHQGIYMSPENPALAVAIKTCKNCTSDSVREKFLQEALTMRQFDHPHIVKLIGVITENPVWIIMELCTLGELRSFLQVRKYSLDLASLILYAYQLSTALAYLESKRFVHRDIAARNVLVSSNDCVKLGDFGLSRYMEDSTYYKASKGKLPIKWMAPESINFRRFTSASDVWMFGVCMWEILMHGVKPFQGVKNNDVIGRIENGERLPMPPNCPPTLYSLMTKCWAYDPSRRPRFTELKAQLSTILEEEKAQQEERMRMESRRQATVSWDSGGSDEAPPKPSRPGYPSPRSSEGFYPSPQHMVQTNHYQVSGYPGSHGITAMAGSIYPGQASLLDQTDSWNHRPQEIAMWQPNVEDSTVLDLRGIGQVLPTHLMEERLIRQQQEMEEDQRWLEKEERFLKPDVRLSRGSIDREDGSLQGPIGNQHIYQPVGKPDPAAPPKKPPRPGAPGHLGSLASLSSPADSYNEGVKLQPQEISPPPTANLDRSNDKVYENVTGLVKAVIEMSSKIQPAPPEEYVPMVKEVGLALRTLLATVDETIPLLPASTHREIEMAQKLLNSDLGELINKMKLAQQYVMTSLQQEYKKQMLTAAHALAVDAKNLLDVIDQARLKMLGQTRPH

[14] = tested on: Fibrinogen (Alexa647-labelled); experiment: Alexa647-fibrinogen binding to printed small molecules – biochemical, small-molecule microarray, 635/667 nm fluorescence, artefact control for SMM control-protein annotation, profiling panel (AID 1131); conditions: fibrinogen-A647 binding fluorescence, higher = more signal;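 further: z-score merges 667 nm fluorescence with per-spot signal-to-noise over triplicate slides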
[15] = molecular target: Follistatin (Homo sapiens) (UniProt P19883); experiment: FST protein binding to printed compounds – biochemical, small-molecule microarray, 635/667 nm fluorescence, primary screen (AID 1132); conditions: 635 nm fluorescence, higher = more signal
Sequence of Follistatin (Homo sapiens) (P19883 whole entry, looked up): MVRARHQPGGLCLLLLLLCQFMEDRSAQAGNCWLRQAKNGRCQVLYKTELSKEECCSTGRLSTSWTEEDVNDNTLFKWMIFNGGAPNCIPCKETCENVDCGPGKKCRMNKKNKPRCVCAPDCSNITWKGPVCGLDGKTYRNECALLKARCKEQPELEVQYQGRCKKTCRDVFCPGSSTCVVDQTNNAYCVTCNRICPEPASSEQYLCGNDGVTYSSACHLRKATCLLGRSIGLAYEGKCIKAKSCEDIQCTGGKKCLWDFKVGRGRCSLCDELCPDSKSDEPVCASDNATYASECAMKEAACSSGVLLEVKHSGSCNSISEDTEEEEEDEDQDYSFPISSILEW

[16] = molecular target: Fibroblast growth factor 2 (Homo sapiens) (UniProt P09038); experiment: basic fibroblast growth factor binding to printed compounds – biochemical, small-molecule microarray, 635/667 nm fluorescence, primary screen (AID 1133); conditions: FGF2, fluorescence 635/667, higher = more signal
Sequence of Fibroblast growth factor 2 (Homo sapiens) (P09038 whole entry, looked up): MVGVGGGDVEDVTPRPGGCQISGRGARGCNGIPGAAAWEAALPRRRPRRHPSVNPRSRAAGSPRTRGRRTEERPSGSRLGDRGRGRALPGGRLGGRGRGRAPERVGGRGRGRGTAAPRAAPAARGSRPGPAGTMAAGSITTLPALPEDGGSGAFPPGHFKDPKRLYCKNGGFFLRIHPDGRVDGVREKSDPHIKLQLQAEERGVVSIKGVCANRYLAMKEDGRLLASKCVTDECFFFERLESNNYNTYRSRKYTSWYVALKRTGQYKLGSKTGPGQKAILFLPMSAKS

[17] = JC-1 mitochondrial potential readout, lung cancer cells – cell-based, A549, JC-1 fluorescence, basal, 24 h, 100 nL, profiling panel (AID 1138); conditions: higher = more signal;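 further: A549 lung adenocarcinoma cells under basal conditions with no added stimulus; test concentration not given here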
[18] = tested on: Lefty1; experiment: Lefty1 protein binding to printed compounds – biochemical, small-molecule microarray, 635/667 nm fluorescence, primary screen (AID 1139); conditions: fluorescence 635/667, higher = more signal
[19] = tested on: wheat germ agglutinin (Triticum aestivum), Alexa647-labelled; experiment: Alexa647-WGA lectin binding to printed small molecules – biochemical, small-molecule microarray, 635/667 nm fluorescence, artefact control for SMM control-protein annotation, profiling panel (AID 1140); conditions: WGA-A647 binding, 635 nm fluorescence, higher = more signal;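 further: score merges 667 nm feature emission with signal to noise over triplicate slides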
[20] = molecular target: Luciferin 4-monooxygenase (Photinus pyralis) (UniProt P08659); experiment: inhibition of purified Photinus pyralis luciferase – biochemical, luminescence, purified enzyme, 2006 set, primary screen (AID 1141); conditions: purified firefly luciferase, SteadyGlo luminescence, 30 min; higher = more signal, called active from +8 up or from −8 down;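 further: cell-free assay with purified firefly luciferase at 100 ng per well in PBS; test concentration not given here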
Sequence of Luciferin 4-monooxygenase (Photinus pyralis) (P08659 whole entry, looked up): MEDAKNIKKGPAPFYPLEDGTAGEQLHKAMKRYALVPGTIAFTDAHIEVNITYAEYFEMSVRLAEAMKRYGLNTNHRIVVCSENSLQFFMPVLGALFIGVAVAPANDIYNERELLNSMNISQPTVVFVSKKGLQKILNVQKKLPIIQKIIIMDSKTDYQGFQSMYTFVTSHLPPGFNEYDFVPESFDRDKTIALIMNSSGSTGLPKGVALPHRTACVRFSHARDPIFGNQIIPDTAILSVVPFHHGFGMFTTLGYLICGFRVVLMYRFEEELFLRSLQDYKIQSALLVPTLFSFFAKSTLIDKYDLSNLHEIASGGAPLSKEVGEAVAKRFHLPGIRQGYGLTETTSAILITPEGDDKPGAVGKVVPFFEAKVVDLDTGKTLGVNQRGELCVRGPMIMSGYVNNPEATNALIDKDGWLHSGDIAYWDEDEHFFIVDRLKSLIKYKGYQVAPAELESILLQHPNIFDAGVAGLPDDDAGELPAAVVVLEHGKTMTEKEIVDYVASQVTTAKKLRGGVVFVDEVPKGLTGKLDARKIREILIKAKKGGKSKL

| SMILES | composite z-score [1] | composite Z-score [2] | composite z-score [3] | composite z-score [4] | composite z-score [5] | composite z-score [6] | composite z-score [7] | composite z-score [8] | composite z-score [9] | composite z-score [10] | composite z-score [11] | composite z-score [12] | composite z-score [13] | composite z-score [14] | composite z-score [15] | composite z-score [16] | z-score [17] | composite z-score [18] | composite z-score [19] | z-score [20] |
| --- | --- | --- | --- | --- | --- | --- | --- | --- | --- | --- | --- | --- | --- | --- | --- | --- | --- | --- | --- | --- |
| C=C(COC)C(=O)CC[C@H](OC(=O)c1cccnc1)c1ccc(OCCO)cc1 | -0.286 | 0.509 (inactive) | 0.201 | -0.128 | 0.665 | 0.709 | 1.53 | 1.14 | 0.563 | 0.293 | -0.108 | 0.355 | -0.172 | 0.637 | 1.07 | 0.893 | -0.747 | 1.63 | 0.73 | -2.23 (inactive) |
| CN(C)CCCNC(=O)[C@@]1(Cc2ccccc2I)c2ccccc2C(=O)N(C2CCCCC2)[C@H]1c1ccc(CO)cc1 | 0.33 | 0.56 (inactive) | 0.417 | 0.227 | 0.443 | 1.57 | 0.653 | 1.31 | -0.0713 | 1.16 | 0.743 | 1.2 | 0.732 | 1.01 | 0.872 | 0.156 | -1.42 | 0.27 | 1.2 | 0.371 (inactive) |
| COCCCN1C(=O)[C@@]2(c3ccc([N+](=O)[O-])cc3)CC(=O)N(CC34CC5CC(CC(C5)C3)C4)[C@@H]2c2ccc(CO)cc21 | -0.0098 | 0.208 (inactive) | -0.101 | -0.0666 | 0.48 | 0.373 | 0.991 | 0.229 | -0.0444 | 0.728 | -0.0041 | -0.217 | -0.102 | -0.753 | 1 | 0.232 | 0.961 | 0.739 | 0.115 | -0.844 (inactive) |
| CC(C)NC(=O)[C@@H]1c2ccccc2C(=O)N(Cc2ccccc2C(F)(F)F)[C@H]1c1ccc(CO)cc1 | -0.273 | -0.483 (inactive) | -0.0144 | -0.0901 | 0.726 | 0.725 | 0.647 | -0.0631 | -0.585 | -0.329 | -0.403 | -0.358 | -0.156 | -0.55 | 0.471 | 0.232 | -0.18 | -1.5 | 0.145 | 0.681 (inactive) |
| COc1ccc([Si](C)(C)[C@H]2[C@H](CC(=O)N3Cc4ccccc4C[C@H]3CO)O[C@@]3(C(=O)N(C)c4ccccc43)[C@@H]2C)cc1 | 0.656 | 0.673 (inactive) | 0.163 | -0.11 | 0.686 | 1.89 | 0.941 | 1.28 | 1.37 | 1.01 | 1.45 | 1.19 | 0.333 | 0.945 | 1.52 | 1.24 | 0.206 | 1.58 | 0.938 | -0.243 (inactive) |
| C[N+](C)(C)CCCC[C@@H]1NC(=O)[C@H]2C[C@@H](C(=O)NCCCCCNC(=O)CS)[C@@H](c3cccc(OCCO)c3)N2C1=O | 0.479 | 0.518 (inactive) | -0.0881 | -0.115 | 0.69 | 1.63 | 0.985 | 0.165 | 0.245 | 0.896 | 1.38 | 0.518 | 0.247 | 0.821 | 0.78 | 0.549 | 0.299 | -0.383 | 0.343 | -1.09 (inactive) |
| O=C(NC1CC1)[C@@H]1c2ccccc2C(=O)N(Cc2ccc(OC(F)(F)F)cc2)[C@H]1c1ccc(CO)cc1 | 0.22 | 0.061 (inactive) | -0.1 | -0.0974 | 0.642 | 1.41 | -0.169 | 0.932 | -0.584 | -0.037 | -0.0809 | 0.836 | 0.234 | -1.39 | 0.664 | 0.668 | 1.39 | 0.39 | 0.331 | 1.12 (inactive) |
| COc1ccc(CCNC(=O)[C@@H]2c3ccccc3C(=O)N(Cc3ccccc3OC)[C@H]2c2ccc(CO)cc2)cc1 | 0.454 | 0.511 (inactive) | -0.176 | -0.0068 | 0.533 | 1.59 | 0.886 | 1.28 | -0.246 | 0.792 | 1.71 | 1.15 | 0.347 | 0.406 | 0.674 | 1.02 | 0.84 | 0.0605 | 0.655 | 0.256 (inactive) |
| C=C(CCCC)/C(=C/C[C@H](OC(=O)c1ccncc1)c1cccc(OCCO)c1)c1cnc2ccccc2c1 | 0.677 | -0.12 (inactive) | 0.211 | -0.0649 | 0.861 | 1.17 | 0.423 | 1.26 | 0.51 | 0.831 | 0.13 | 1.1 | 0.469 | 0.957 | 1.11 | 0.688 | 2.01 | 1.07 | 0.851 | -0.78 (inactive) |
| COc1ccc(C(=O)Nc2cccc(CN3C(=O)[C@@]4(O[C@@H](CC(=O)N5CCC[C@H]5CO)[C@H]([Si](C)(C)c5ccc(OC)cc5)[C@H]4C)c4ccccc43)c2)cc1 | 0.343 | -0.0697 (inactive) | 0.0305 | -0.11 | 0.531 | 1.75 | -0.19 | 1.34 | 0.862 | 1.17 | 1.39 | 1.03 | 0.988 | 0.875 | 1.08 | 1.1 | 1.53 | 0.703 | 0.7 | -0.599 (inactive) |
| CCN(CC)c1ccc(N2CC=CC34O[C@@H]5C=CCCOC(=O)C5[C@H]3C(=O)N(C(C)CO)[C@@H]4C2=O)cc1 (stereo not given in full) | 0.653 | 0.195 (inactive) | 0.102 | -0.159 | 0.835 | -0.806 | 0.385 | -0.304 | -0.0271 | -0.361 | 1.72 | 0.649 | 0.339 | -0.943 | 0.461 | -0.199 | 0.337 | 0.399 | 0.329 | -0.421 (inactive) |
